Sampled rows, rich in hits. Any-hit rate of the full collection: about 1.6%.
KCNQ2 pot: enhances the rat KCNQ2 potassium channel; 0.54% of 310,000 active; CHO-K1 KCNQ2, FluxOR thallium flux fluorescence; active compounds read high; B-score at 10 µM; AID 2239;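 active = fluorescence ratio B-score at least 3 SD of library B-scores, with initial fluorescence B-score within 3 of them, cut at about 5.3 in these data; same plate scores as AID 2156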;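 also: B-score of peak minus minimum over baseline fluorescence ratio after K+ and Tl+ stimulus; positive B-score means potentiation of KCNQ2 with more thallium influx and brighter signal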
KCNQ2 inh: inhibitors of rat KCNQ2 potassium channel. O88943. CHO-K1 KCNQ2, FluxOR thallium flux, 20 min; active compounds read low. B-score at 10 µM. 1.1% of 310,000 active;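 active = fluorescence ratio B-score at most minus 3 library SDs, with starting brightness B-score within 2 library SDs, cut at about -5.5 in these data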
Starred values were filed as active, the others as inactive; i = inactive; nt = no result given; ! = a repeat was not active.

SMILES | KCNQ2 pot | KCNQ2 inh
CCN(CC)c1nc(NN)nc(Nc2ccc(C)c(Cl)c2)n1 | nt | i
Cc1noc(C)c1CSc1nc2ccccc2c(=O)n1-c1ccccc1 | -7.1 | -7.1*
Cc1ccc(S(=O)(=O)N(CC(=O)Nc2cccc(C(F)(F)F)c2)C(=O)N2CCN(C)CC2)cc1 | 0.74 | i
CC(=O)c1ccc(NC(=O)c2ccc(CSc3ccccc3)o2)cc1 | 1.1 | i
CC(NC(=O)c1ccc(N)cc1)c1ccccc1 (configuration not stated) | nt | i
COc1ccc(C)cc1NC(=O)C(Sc1nnc(Nc2ccccc2F)s1)c1ccccc1 (configuration not stated) | -6.3 | -6.3*
CN(C)c1ccc(-c2nc3cnccn3c2Nc2ccc3c(c2)OCCO3)cc1 | -6.4 | -6.4*
CCC1CCCCN1C(=O)COc1ccc(F)cc1 (configuration not stated) | 0.05 | i
COc1cccc(CN(C)C(=O)c2cc(COc3ccc4ncccc4c3)on2)c1 | -7.5 | -7.5*
c1ccc(C2=NNC(c3ccccn3)=NN2)nc1 | nt | i
Cc1cc(C)c(C#N)c(SCC(=O)c2cc(C)n(CCc3ccccc3)c2C)n1 | -6.4 | -6.4*
CCOC(=O)C1=C(C)n2c(s/c(=C/c3cccc([N+](=O)[O-])c3)c2=O)=NC1c1ccc(O)c(OC)c1 (configuration not stated) | -6.1 | -6.1*
Cc1nc2ccc([N+](=O)[O-])cc2[nH]1 | 0.64 | i
N/C(=N\OC(=O)c1ccccc1)c1ccn[nH]1 | nt | i
CCc1ccc(OCC(=O)NNC(=O)C2CCC2)cc1 | 1.7 | i
CCNC(=O)N(C)c1nncnc1C(=O)NC | 1.5 | i
O=C(O)c1cc(S(=O)(=O)Nc2ccc(OCc3ccccc3)cc2)ccc1Br | nt | i
COc1cccc(C(=O)NNC(=O)C(=O)Nc2ccc(C)c(Cl)c2)c1 | 4.9 | i
Cc1cc(Sc2nc(N)ncc2[N+](=O)[O-])ncn1 | nt | i
CC/S(C)=N/S(=O)(=O)c1ccc(C)cc1 (configuration not stated) | 0.89 | i
COc1ccc(C2c3c(oc4ccc(Cl)cc4c3=O)C(=O)N2CCN2CCOCC2)cc1 (configuration not stated) | -6.6 | -6.6*
CCOC(=O)c1c(C=O)c(C)n(Cc2ccccc2Cl)c1C | -5.8 | -5.8*
O=C(/C=C/c1ccco1)N(Cc1ccc(Cl)cc1)C1CCS(=O)(=O)C1 (configuration not stated) | nt | i
Cc1cc(F)ccc1S(=O)(=O)N1CCCOC1CNC(=O)C(=O)NC1CCCC1 (configuration not stated) | nt | i
CC(C)C/C=C1\CCc2c([nH]c3ccccc23)C1=O | 2.2 | i
SMILES | KCNQ2 pot | KCNQ2 inh
O=C(NCC(c1ccco1)N1CCOCC1)c1cccc(Cl)c1 (configuration not stated) | 1.1 | i
Cc1cc(C)c(S(=O)(=O)NCC2CCC(C(=O)NCCCN3CCC(C)CC3)CC2)c(C)c1 (configuration not stated) | nt | i
Cc1cccc(NS(=O)(=O)c2cc(C(=O)OC(C)C(=O)NCc3ccc4c(c3)OCO4)ccc2C)c1 (configuration not stated) | -6.4 | -6.4*
CCN(c1cccc(C)c1)S(=O)(=O)c1ccc(-c2cc(C)no2)s1 | nt | i
CC(Sc1nc2ccccc2n1C)C(=O)NC(c1ccccc1)c1ccccc1 (configuration not stated) | -6.1 | -6.1*
O=C(COc1ccccc1)Nc1ccncc1Cl | 0.67 | i
CCOc1cc(N(CC)CC)ccc1/C=C(/C#N)c1nc2ccccc2[nH]1 | -8.4 | -8.4*
CCN(CC)C(=O)/C(=C/c1ccc2c(c1)OCO2)NC(=O)c1ccc(Br)cc1 | -5.9 | -5.9*
COc1cc(-c2nnc(NC(=O)CS(=O)(=O)c3ccc(C)cc3)o2)cc(OC)c1OC | nt | i
CCc1ccccc1NC(=O)CCS(=O)(=O)c1ccc(OC)cc1 | nt | i
O=C(/C=C/c1ccccc1)N1CCN(c2ccc([N+](=O)[O-])c(N3CCOCC3)c2)CC1 | -6.4 | -6.4*
CCOC(=O)c1cn2nc(SCc3ccccc3)nc2nc1C | 2.2 | i
COc1ccc(S(=O)(=O)N2CCc3ccccc32)cc1C(=O)O | nt | i
O=C(CN1CCOCC1)Nc1nc2ccc(F)cc2s1 | nt | i
Cc1[nH]n(-c2ccccc2)c(=O)c1C(C[N+](=O)[O-])c1ccc(Br)cc1 (configuration not stated) | nt | i
Cc1sc(NC(=O)COc2ccccc2)c(C#N)c1-c1ccccc1 | nt | i
CSc1ccc(CCNC(=O)CCc2nnc3ccc(N4CCC5(CC4)OCCO5)nn23)cc1 | nt | i
O=C1CN(c2ccccc2)C(=S)N1C(=O)c1ccc(Br)cc1 | -5.8 | -5.8*
Cc1ccc(C(=O)N2CC(=O)NC(=O)C2)cc1 | 0.43 | i
O=C(COC(=O)c1ccccc1)Nc1cc(Cl)ccc1Oc1ccccc1 | nt | i
CCCC1(C(=O)OC)NC(c2ccc(OC)cc2OC)C2C(=O)N(c3cccc(C(C)=O)c3)C(=O)C21 (configuration not stated) | -5.9 | -5.9*
COCCn1c(SCC(=O)Nc2ccc(OC)c(S(N)(=O)=O)c2)nc2ccccc2c1=O | nt | i
O=C(O)CN(c1ccccc1)S(=O)(=O)c1cc(C(F)(F)F)cc(C(F)(F)F)c1 | nt | i
CC1=NN(C(=O)c2cc(C)nn2C)C(O)(C(F)(F)F)C1 (configuration not stated) | 6* | i
Cc1cc2c(cc1S(=O)(=O)CCC(=O)Nc1cccc(C(F)(F)F)c1)OCC(=O)N2 | 0.13 | i
SMILES | KCNQ2 pot | KCNQ2 inh
Cc1cc(C)cc(NC(=O)CCc2c(C)nn(-c3ccc(N4CCOCC4)nn3)c2C)c1 | 0.66 | i
O=C(CCc1ccccc1)c1ccc2c(c1)OCCCO2 | nt | i
Cc1cc(C(=O)OCC(=O)Nc2ccccc2)c(C)o1 | 1.4 | i
CO/N=C(\Cn1ncc(NC2CCCCC2)c(Br)c1=O)c1ccc(Cl)cc1 | -6.2 | -6.2*
Clc1ccc(CSc2nnc(CNc3cccc(Cl)c3)o2)cc1 | -5.7 | -5.7*
Cc1ccc(S(=O)(=O)Nc2cccc(C(=O)NCc3ccc(S(N)(=O)=O)cc3)c2)cc1 | 1.6 | i
COC(=O)c1c(C(=O)OC)c(-c2ccc(C(C)(C)C)cc2)n2c1CS(=O)C2 (configuration not stated) | -8 | -8*
CC(C)=CCc1c(-c2ccc(O)cc2O)oc2cc3c(c(O)c2c1=O)C=CC(C)(C)O3 | nt | i
C=CCn1c(COc2ccc(Cl)cc2)nnc1SCC(=O)N/N=C/c1cccc(O)c1 | 1 | i
S=c1nc(-c2ccccc2)[nH]n1-c1ccccc1 | 18* | i
CCN(c1ccccc1)S(=O)(=O)c1cc(C(=O)Nc2ccccc2Cl)ccc1F | -6 | -6*
CC(C)[C@H](NC(=O)N1CCn2c1nc1ccccc12)C(=O)NCc1ccc(F)cc1 | nt | i
CCCn1c(=S)[nH]c2ccccc2c1=O | 1.2 | i
Cc1onc(-c2c(F)cccc2Cl)c1C(=O)c1ccc(F)cc1 | nt | i

High-throughput results: PubChem BioAssay, Johns Hopkins Ion Channel Center
